The target in assay [1] is Thioredoxin reductase 1, cytoplasmic (Rattus norvegicus) (UniProt O89049). The assay is described as follows: qHTS Assay for Substrates of Mammalian Selenoprotein Thioredoxin Reductase 1 (TrxR1) (AID 488772).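 Also: NADPH fluorescence in the first read after selenite addition and not the 8 min delta; series mostly up to about 57 µM; 0% is about no effect; a drop in NADPH fluorescence below the no-compound background marks a TrxR1 substrate.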 In a few lines: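 Quantitative HTS in Tris-HCl buffer at pH 7.5 with EDTA and Tween-20, using rat TrxR1, 400 uM NADPH and 400 uM selenite (final). A fall in initial NADPH fluorescence relative to background marked substrate behaviour.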
Thioredoxin reductase 1, cytoplasmic (Rattus norvegicus), sequence (O89049 whole entry, looked up): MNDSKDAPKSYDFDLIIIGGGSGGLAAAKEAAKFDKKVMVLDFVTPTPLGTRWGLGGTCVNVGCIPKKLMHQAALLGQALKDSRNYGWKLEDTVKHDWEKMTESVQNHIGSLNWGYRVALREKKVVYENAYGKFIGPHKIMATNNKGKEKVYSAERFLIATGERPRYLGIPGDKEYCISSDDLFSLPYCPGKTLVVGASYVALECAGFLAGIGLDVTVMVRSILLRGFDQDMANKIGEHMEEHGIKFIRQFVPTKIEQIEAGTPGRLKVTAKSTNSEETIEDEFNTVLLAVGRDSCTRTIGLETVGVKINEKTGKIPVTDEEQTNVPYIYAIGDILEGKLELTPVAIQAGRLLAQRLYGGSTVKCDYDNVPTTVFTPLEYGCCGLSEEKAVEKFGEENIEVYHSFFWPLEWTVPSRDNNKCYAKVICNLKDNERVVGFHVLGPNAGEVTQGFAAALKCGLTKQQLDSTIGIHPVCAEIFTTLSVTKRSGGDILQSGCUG
Background: Quantitative high-throughput screening tests each substance at several concentrations.

For assay [2] the target is unchanged. As to the kind of experiment: qHTS Assay for Inhibitors of Mammalian Selenoprotein Thioredoxin Reductase 1 (TrxR1) (AID 488773).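 Also: drop in NADPH fluorescence over an 8 min run after selenite addition; series mostly up to about 57 µM; % is scaled to controls: 0 for no effect and ±100 for the full control effect; nearly all actives have a fitted effect of over 40% in size.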 In a few lines:
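Steps: enzyme (90 nM) plus NADPH (400 uM final), 5 min at ~22 deg C; compound added, 15 min; selenite (400 uM final) added; fluorescence followed for 8 min. Concentration-response curves derived from the normalized delta values.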

Assay [3] concerns the target M-phase phosphoprotein 8 (Homo sapiens) (UniProt Q99549). The assay is described as follows: qHTS Validation Assay for Inhibitors for MPP8 Chromodomain Interactions with Methylated Histone Tails (AID 488949). Also: top concentration of the series differs between compounds; % is scaled to controls: 0 for no effect and ±100 for the full control effect; nearly all actives have a fitted effect of over 55% in size. In a few lines:
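MPP8 (50 nM) was pre-bound to 50 nM biotinylated H3(1-18)K9me3 peptide in PBS pH 7.4 with 0.01% Tween-20. Compounds were then added for 30 min at room temperature, and complex disruption was read by AlphaScreen with streptavidin donor and nickel-chelate acceptor beads.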

Assay [4] deals with Chromobox protein homolog 1 (Homo sapiens) (UniProt P83916). As to the kind of experiment: qHTS Validation Assay for Inhibitors of HP1-beta Chromodomain Interactions with Methylated Histone Tails (AID 488953).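 Also: loss of AlphaScreen luminescence from HP1-beta binding biotinylated H3K9me3 peptide; series mostly up to about 110 µM; % is scaled to controls: 0 for no effect and ±100 for the full control effect; nearly all actives have a fitted effect of over 50% in size.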 In a few lines:
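HP1-beta (50 nM) was preincubated 30 min at room temperature with biotinylated H3(1-18)K9me3 peptide (50 nM) in PBS pH 7.4, 0.01% Tween-20, then with compounds 30 min. AlphaScreen signal was read after streptavidin donor/nickel chelate acceptor beads (10 ug/mL final).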

Assay [5] deals with Methanococcus maripaludis chaperonin (MmCpn) (UniProt Q6LX38). The assay is described as follows: High-Throughput Screening for Modulators of Cytosolic Chaperonin Activity: MmCpn Primary Screen (AID 488978).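 Also: 50 nM MmCpn enzyme hydrolysing 30 µM ATP at 37 °C; 0% is about no effect.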 In a few lines:
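MmCpn at 50 nM final was preincubated 5 min at RT with compound. ATP was then added at 30 uM final for 10 min at 37 C. ADP formed was detected by Transcreener HTRF (665/590 nm).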

The target in assay [6] is Thyrotropin receptor (Homo sapiens) (UniProt P16473). The assay is described as follows: qHTS Assay for Antagonists of the Thyroid Stimulating Hormone Receptor (AID 488980). Also: series mostly up to about 58 µM; 0% is about no effect. In a few lines: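 TSHR-transfected HEK293 cells (2000/well) in HEPES-buffered HBSS with 70 uM RO 20-1724 were stimulated with 4 nM TSH (EC80, final) in the presence of compound. cAMP was measured by HTRF competition after lysis and 30 min at RT.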

The target of assay [7] is D(1A) dopamine receptor (Homo sapiens) (UniProt P21728). The assay is described as follows: HTS Assay for Allosteric Agonists of the Human D1 Dopamine Receptor: Primary Screen for Potentiators (AID 488982). Also: 0% is about no effect. In a few lines:
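Tetracycline-induced HEK293 T-REx cells force-coupled to calcium signalling were incubated overnight at 30 C and dye-loaded at room temperature. Calcium flux over 180 s after compound addition flagged agonists; a further 180 s read after EC20 dopamine flagged potentiators.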

In assay [8] the target is ATP-dependent 6-phosphofructokinase (Trypanosoma brucei brucei) (UniProt O15648). As to the kind of experiment: qHTS Assay to Find Inhibitors of T. brucei phosphofructokinase: hit validation (AID 492961).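 Also: luminescence reports ADP formed as PFK phosphorylates fructose-6-phosphate with ATP; series mostly up to about 51 µM; % is scaled to controls: 0 for no effect and ±100 for the full control effect.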 In a few lines:
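Reaction: 0.1 M triethanolamine pH 8.0, 5 mM MgCl2, F6P 0.5 mM, ATP 0.1 mM, PFK 1.25 nM, 45 min RT. Read-out: ADP-Glo luminescence. Analysis: concentration-response fits, classed by r2 and efficacy.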

A short description of assay [9]: Validation screen for small molecules that induce genotoxicity in human embryonic kidney (HEK293T) cells expressing luciferase-tagged ELG1 (AID 493106). Also: 0% is about no effect. In a few lines: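 HEK293T cells expressing luciferase-tagged ELG1 were exposed to compound or DMSO vehicle for 16 hr at 37 °C, 5% CO2. Genotoxic stress raises ELG1 levels, so increased luciferase signal after ONE-Glo addition and 30 min at room temperature marks hits.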

The target in assay [10] is Thyrotropin-releasing hormone receptor (Homo sapiens) (UniProt P34981). The assay is described as follows: qHTS for Small Molecule Agonists and Allosteric Enhancers of Human TRH Receptor: Validation Screen for Agonists (AID 493127;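 active = calcium activation more than 3 SD above the typical response in the agonist read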;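 also: intracellular calcium rise by fluo-8 fluorescence before TRH EC20 addition; 0% is about no effect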). Conditions: TRH receptor agonist cell assay; at 2 µM; stronger effect = higher value. In a few lines: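 TRHR-expressing cells were plated overnight in serum-containing medium, then loaded with fluo-8 calcium dye at room temperature for 30 min–1.5 h. After a 10 s baseline, compound was pin-transferred and calcium fluorescence (ex 480/em 530) read kinetically for agonist response.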

A short description of assay [11]: qHTS for Inhibitors of Cell Surface uPA Generation: Validation Assay (AID 493164).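 Also: RAW 264.7 macrophage cells exposed to compound for 18 h; 0% is about no effect.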 In a few lines:
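RAW 264.7, 4000 cells/well, o/n plating; cpd 7-pt 1:5 dilution 2.45 nM–38.3 uM final; 18 h, 37 C/5% CO2; ATP-Lite, 5 s luminescence exposure.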

Assay [12] deals with Galactokinase (Homo sapiens) (UniProt P51570). As to the kind of experiment: qHTS Validation Assay for Inhibitors of Human Galactokinase (GALK) (AID 493189). Also: 0% is about no effect. In a few lines:
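GALK (5 nM) with 35 uM ATP and 100 uM galactose in HEPES pH 8.0 with MgCl2, NaCl, DTT and BSA. Reaction ran 1 h at room temperature. Residual ATP read by Kinase-Glo Plus luminescence.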

Assay [13] is described as follows: Validation screen for small molecules that induce DNA re-replication in SW480 colon adenocarcinoma cells (AID 504364). Also: 0% is about no effect. In a few lines:
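SW480 cells seeded at 250 per well were exposed to compound or DMSO for 48 hr at 37 C, 5% CO2, then stained with Hoechst for 40 min. DNA content per nucleus was imaged (405 nm ex, 500-530 nm em).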

The target in assay [14] is Peptidyl-prolyl cis-trans isomerase NIMA-interacting 1 (Homo sapiens) (UniProt Q13526). The assay is described as follows: qHTS Validation Assay to Find Inhibitors of Pin1 (AID 504536; active = well fitted inhibition curve with a large enough effect in the polarisation, with a control signal flat, not every such curve was filed as active; the % refers to the polarisation;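 also: 0% = full Pin1 enzyme wells and -100% = no-enzyme wells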). In a few lines: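 Fluorescence polarization competition: compounds (titration) displace HiFluor-488-labeled Pin1-1b peptide from Pin1 (0.3 uM final) in pH 7.5 HEPES buffer with DTT, 10 min at room temperature; %Activity normalized to no-enzyme wells, curves fitted.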

In assay [15] the target is Flap endonuclease 1 (Homo sapiens) (UniProt P39748). As to the kind of experiment: qHTS Validation Assay for the Inhibitors of Human Flap endonuclease 1 (FEN1) (AID 488816). Also: % is scaled to controls: 0 for no effect and ±100 for the full control effect. In a few lines: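 FEN1, dispensed as a 10 nM reagent, was preincubated with pin-transferred compounds for 15 min at room temperature before substrate was added (50 nM final). Plates were read at 0 and 15 min, and a four-parameter Hill equation was fitted to the concentration-response data.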
Flap endonuclease 1 (Homo sapiens), sequence (P39748 whole entry, looked up): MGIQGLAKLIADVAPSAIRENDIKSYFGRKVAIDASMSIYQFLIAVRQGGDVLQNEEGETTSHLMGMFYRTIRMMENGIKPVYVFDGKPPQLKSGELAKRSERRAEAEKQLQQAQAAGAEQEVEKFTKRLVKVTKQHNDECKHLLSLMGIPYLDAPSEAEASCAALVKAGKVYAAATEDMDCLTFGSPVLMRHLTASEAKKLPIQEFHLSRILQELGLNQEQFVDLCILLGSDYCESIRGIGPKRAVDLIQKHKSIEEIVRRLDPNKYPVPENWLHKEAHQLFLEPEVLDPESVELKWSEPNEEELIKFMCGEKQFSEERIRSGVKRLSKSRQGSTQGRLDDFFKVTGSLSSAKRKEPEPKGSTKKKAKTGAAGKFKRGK

In assay [16] the target is D(1A) dopamine receptor (Homo sapiens) (UniProt P21728). The assay is described as follows: HTS Assay for Allosteric Agonists of the Human D1 Dopamine Receptor: Primary Screen for Antagonists (AID 488983).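 Also: calcium flux response to an EC80 dopamine challenge measured with no-wash dye; % is scaled to controls: 0 for no effect and ±100 for the full control effect; nearly all actives have a fitted effect of over 65% in size.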 In a few lines: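 Tetracycline-induced HEK293 T-REx cells expressing force-coupled D1 were plated overnight at 30 C, dye-loaded for calcium, and read kinetically. Compounds were pinned in, then an EC80 dopamine challenge followed after 180 s to reveal antagonism.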
D(1A) dopamine receptor (Homo sapiens), sequence (P21728 whole entry, looked up): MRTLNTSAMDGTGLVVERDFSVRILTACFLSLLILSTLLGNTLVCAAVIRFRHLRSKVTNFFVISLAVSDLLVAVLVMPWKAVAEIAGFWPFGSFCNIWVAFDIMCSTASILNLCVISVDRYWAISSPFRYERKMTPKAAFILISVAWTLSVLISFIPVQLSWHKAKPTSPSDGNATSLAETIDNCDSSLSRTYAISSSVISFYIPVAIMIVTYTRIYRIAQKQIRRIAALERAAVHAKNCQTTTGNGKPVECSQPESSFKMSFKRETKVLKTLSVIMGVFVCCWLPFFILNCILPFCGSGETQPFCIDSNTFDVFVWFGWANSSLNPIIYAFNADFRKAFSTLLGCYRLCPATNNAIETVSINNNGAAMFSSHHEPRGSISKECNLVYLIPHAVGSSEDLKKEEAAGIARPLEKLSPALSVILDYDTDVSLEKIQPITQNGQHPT

Assay [17] has as its target ATPase family AAA domain-containing protein 5 (Homo sapiens) (UniProt Q96QE3). As to the kind of experiment: Validation screen for small molecules that inhibit ELG1-dependent DNA repair in human embryonic kidney (HEK293T) cells expressing luciferase-tagged ELG1 (AID 493107).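 Also: cells co-treated with the DNA-damaging agent 5-fluorouridine alongside compound; series mostly up to about 46 µM; % is scaled to controls: 0 for no effect and ±100 for the full control effect; inhibitors lower the ELG1-luciferase luminescence signal; nearly all actives have a fitted effect of over 70% in size.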 In a few lines:
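HEK293T cells expressing luciferase-tagged ELG1 were co-treated with 5-fluorouridine and compound or DMSO for 16 hr at 37 °C, 5% CO2. Luciferase activity was then read with ONE-Glo after 30 min at room temperature; suppressed signal indicates blocked ELG1 function.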

Assay [18] can be described thus: Nrf2 qHTS screen for inhibitors: Validation (AID 493153; active = well fitted inhibition curve with a large enough effect in the main read-out, with a control signal flat, not every such curve was filed as active). The settings on record: viability change: measured here: cytotoxicity max response. In a few lines: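 A549 cells carrying an ARE-driven firefly luciferase reporter, in 5% FBS OPTI-MEM, were treated with compounds in concentration-response for 18-24 h at 37°C. Viability was read by CellTiter-Fluor fluorescence, then Nrf2 activity by luciferase luminescence.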

The nature of assay [19]: Quantitative high throughput screen for delayed death inhibitors of the malarial parasite plastid, 48 hour incubation (AID 488752). Also: % is scaled to controls: 0 for no effect and ±100 for the full control effect; nearly all actives have a fitted effect of over 65% in size. In a few lines:
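Erythrocytes infected with P. falciparum carrying an integrated firefly luciferase reporter (2% hematocrit, 0.1% parasitemia final) were exposed to compounds in RPMI 1640/0.5% Albumax for 48 h at 37 C, 5% CO2. Growth inhibition was scored as reduced luminescence.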

The target of assay [20] is Transient receptor potential cation channel subfamily V member 1 (Homo sapiens) (UniProt Q8NER1). As to the kind of experiment: HTS Assay for Compounds that Act as Enhancers of the Vanilloid Receptor 1 (AID 488979). Also: 0% is about no effect. In a few lines: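 TRPV1-expressing cells loaded with Fluo-8 calcium dye; compounds added and calcium influx read kinetically for 3 min (agonist phase), then capsaicin at EC20 added and read 2 min more for enhancement. Fluorescence ex 480/em 520 nm.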

Results filed as inconclusive are left out. Activity calls are given as the source filed them. Unless noted, calls follow the shape of the dose curve; as a rule, active = well fitted curve in the direction sought with a large enough effect; inconclusive = small, poorly fitted or top-dose-only effect, or another doubt; inactive = no such curve, though single readings can be large; an effect the other way counts as inactive or inconclusive.

Methanococcus maripaludis chaperonin (MmCpn), sequence (Q6LX38 1-543): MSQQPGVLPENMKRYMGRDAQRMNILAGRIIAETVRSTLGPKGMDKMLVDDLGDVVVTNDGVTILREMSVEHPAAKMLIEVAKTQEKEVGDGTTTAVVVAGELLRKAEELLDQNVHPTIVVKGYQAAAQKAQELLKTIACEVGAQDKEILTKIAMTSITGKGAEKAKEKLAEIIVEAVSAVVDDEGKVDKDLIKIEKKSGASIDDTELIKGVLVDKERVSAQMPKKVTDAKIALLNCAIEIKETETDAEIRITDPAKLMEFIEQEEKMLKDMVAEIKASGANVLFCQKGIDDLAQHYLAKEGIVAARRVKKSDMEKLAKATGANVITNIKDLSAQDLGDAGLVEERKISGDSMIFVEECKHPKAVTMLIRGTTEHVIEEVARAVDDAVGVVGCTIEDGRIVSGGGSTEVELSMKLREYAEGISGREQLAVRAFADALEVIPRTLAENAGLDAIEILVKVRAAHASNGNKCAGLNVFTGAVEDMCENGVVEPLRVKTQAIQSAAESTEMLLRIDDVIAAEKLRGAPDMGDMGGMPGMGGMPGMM
ATP-dependent 6-phosphofructokinase (Trypanosoma brucei brucei), sequence (O15648 whole entry, looked up): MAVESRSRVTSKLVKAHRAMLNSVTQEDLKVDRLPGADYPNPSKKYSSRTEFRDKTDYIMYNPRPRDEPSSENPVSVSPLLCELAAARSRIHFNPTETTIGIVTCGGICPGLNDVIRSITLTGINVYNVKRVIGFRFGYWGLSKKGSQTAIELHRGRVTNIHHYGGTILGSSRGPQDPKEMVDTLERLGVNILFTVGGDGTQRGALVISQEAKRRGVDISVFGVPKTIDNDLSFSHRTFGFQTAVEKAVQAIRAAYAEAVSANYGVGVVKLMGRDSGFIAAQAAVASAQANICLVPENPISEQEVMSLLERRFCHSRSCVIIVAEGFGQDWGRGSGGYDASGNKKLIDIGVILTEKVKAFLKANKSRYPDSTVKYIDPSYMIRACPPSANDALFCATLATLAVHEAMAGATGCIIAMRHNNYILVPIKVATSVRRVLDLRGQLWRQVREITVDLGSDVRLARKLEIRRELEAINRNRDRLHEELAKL
ATPase family AAA domain-containing protein 5 (Homo sapiens), sequence (Q96QE3 whole entry, looked up, the tested form may be a part): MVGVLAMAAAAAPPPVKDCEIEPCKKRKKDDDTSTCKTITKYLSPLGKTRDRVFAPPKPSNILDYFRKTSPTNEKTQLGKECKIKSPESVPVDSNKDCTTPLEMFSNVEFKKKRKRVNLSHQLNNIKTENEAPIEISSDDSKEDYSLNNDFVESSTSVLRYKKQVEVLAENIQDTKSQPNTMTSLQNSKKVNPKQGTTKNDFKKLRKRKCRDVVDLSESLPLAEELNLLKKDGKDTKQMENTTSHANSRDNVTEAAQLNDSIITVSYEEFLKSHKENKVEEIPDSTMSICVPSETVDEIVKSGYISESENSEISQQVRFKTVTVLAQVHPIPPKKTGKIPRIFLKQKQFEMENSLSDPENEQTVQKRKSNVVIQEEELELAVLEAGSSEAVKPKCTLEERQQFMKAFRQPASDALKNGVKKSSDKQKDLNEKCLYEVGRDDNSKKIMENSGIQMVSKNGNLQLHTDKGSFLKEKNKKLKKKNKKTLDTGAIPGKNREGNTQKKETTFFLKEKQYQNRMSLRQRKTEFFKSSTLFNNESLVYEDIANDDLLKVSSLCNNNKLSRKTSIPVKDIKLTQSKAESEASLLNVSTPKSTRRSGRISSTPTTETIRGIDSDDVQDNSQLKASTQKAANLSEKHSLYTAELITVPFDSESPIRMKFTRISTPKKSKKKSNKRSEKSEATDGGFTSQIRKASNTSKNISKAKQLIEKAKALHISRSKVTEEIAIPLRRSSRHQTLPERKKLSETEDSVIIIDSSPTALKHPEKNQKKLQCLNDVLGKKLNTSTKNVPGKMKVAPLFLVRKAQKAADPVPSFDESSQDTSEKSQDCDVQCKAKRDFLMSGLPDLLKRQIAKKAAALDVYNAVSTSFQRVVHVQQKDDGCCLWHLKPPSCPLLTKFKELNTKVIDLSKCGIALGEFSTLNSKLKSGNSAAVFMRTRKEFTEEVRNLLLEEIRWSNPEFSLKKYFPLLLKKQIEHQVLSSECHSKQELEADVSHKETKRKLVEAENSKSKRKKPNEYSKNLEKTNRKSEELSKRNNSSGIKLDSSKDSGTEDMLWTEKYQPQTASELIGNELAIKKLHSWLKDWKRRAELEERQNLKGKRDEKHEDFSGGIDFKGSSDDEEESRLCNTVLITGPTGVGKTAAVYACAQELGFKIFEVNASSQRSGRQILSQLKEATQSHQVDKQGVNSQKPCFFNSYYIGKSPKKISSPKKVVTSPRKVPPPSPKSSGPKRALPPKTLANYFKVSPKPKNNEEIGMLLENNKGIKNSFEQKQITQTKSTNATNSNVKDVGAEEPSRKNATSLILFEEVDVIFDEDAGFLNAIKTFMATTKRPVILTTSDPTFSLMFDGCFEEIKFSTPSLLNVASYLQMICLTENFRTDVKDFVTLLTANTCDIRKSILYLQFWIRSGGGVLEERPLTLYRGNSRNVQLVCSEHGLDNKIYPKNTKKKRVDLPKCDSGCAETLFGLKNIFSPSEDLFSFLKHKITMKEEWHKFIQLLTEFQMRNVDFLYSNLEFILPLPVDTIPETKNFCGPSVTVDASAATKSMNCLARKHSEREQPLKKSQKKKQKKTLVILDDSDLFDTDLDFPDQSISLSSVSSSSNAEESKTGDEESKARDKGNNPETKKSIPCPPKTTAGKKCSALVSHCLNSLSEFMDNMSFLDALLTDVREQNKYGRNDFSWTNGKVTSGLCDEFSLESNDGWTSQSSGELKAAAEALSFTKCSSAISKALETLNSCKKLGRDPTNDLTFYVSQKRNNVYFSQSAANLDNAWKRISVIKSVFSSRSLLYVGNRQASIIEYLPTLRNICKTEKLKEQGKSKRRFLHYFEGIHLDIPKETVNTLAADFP
M-phase phosphoprotein 8 (Homo sapiens), sequence (Q99549 whole entry, looked up): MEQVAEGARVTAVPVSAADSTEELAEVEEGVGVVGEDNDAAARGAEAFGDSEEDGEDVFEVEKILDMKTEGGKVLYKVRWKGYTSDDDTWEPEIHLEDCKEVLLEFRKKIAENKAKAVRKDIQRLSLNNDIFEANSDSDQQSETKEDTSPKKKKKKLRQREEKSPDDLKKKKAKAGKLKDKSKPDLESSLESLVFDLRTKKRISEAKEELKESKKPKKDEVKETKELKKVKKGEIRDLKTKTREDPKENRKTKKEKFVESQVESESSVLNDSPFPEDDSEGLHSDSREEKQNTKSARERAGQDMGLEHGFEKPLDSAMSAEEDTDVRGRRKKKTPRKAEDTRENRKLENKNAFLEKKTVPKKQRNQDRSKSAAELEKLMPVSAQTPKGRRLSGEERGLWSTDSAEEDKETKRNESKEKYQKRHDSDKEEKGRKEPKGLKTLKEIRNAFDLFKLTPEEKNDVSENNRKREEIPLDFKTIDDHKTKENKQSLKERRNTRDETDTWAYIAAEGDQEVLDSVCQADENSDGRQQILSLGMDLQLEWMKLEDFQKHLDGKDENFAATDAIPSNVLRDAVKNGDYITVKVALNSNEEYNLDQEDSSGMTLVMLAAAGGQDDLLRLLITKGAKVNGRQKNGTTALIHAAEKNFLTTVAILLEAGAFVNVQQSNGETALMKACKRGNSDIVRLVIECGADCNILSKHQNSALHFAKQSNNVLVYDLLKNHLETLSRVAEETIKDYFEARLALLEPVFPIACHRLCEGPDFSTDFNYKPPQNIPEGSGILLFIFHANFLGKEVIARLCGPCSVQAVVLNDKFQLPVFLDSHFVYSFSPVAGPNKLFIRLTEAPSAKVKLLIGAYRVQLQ

Regarding `CNCCC=C1c2ccccc2CCc2ccccc21`, the compound was called inactive in assay [1], in assay [2], in [5], in [6], in [7] and in assay [8]. Moreover, the compound was classed as inactive in assay [9], in [11], in assay [12], in [13] and in [14]. In addition, the Potency entry in [3] and in [4] was “inactive” each time. Also, the activation in assay [10] was 0.625% (inactive).
On to `Cc1cc(O)c(C(C)C)cc1Cl`, for which, in [8], the compound was called inactive.
On the same count and under the same terms, the entry for `Cc1c(N(C)CS(=O)(=O)O)c(=O)n(-c2ccccc2)n1C` is “inactive”.
As to `Cc1cccc(C)c1NC(=O)CN1CCN(CCCC(c2ccc(F)cc2)c2ccc(F)cc2)CC1`, in [8], the outcome was inactive.
Consider `CCCC1O[C@@H]2C[C@H]3[C@@H]4CCC5=CC(=O)C=C[C@]5(C)[C@H]4[C@@H](O)C[C@]3(C)[C@]2(C(=O)CO)O1` (some centres not stated), for which the call in assay [1], in [2], in [15], in [5], in assay [7] and in [9] was inactive. Further, the call in [18], in assay [11] and in assay [14] was inactive. Further, the Potency result in [3], in [4], in assay [16] and in assay [17] was “inactive” in each case. Further, the viability change in [18] was -3.74%.
Consider `CC(=O)O[C@H]1C[C@@H]2CC[C@@H]3[C@H](CC[C@@]4(C)[C@H]3C[C@H]([N+]3(C)CCCCC3)[C@@H]4OC(C)=O)[C@@]2(C)C[C@@H]1[N+]1(C)CCCCC1`, for which the call in [1], in [2], in assay [15], in assay [5], in assay [7] and in assay [9] was inactive. In addition, the result in [18], in assay [11] and in assay [14] was inactive. In addition, the Potency result in assay [3], in [4], in [16] and in assay [17] was “inactive” each time. Further, the viability change in assay [18] was -0.593%.
For the compound `NC(=O)C(=O)N/N=C/c1ccc([N+](=O)[O-])o1`, in assay [8], the compound was called inactive.
The same measure, in the same setting: the result for `COc1ccc(CN2CCN(C(c3ccc(F)cc3)c3ccc(F)cc3)CC2)c(OC)c1OC` reads “inactive”.
With `CC1(C)CCC(NC(=O)[C@@H](N)CCC(=O)O)CC1`, the Potency result in assay [19], in [3], in assay [4], in [16] and in assay [17] was “inactive” throughout. Moreover, the call in assay [1], in assay [2], in [15], in assay [5], in assay [20] and in assay [6] was inactive. The result in assay [7], in assay [9], in assay [18], in assay [11], in assay [12] and in assay [13] was inactive. Also, in [14], the call was inactive. The activation in assay [10] is 0.125% (inactive). For the same compound, the viability change in assay [18] is 2.98%.

(Values after PubChem BioAssay (NCATS).)
